The record followed here is PMC8384837, “Expanding the binding specificity for RNA recognition by a PUF domain”.

For one test, the target named is PUM1 PUF domain R5-RRA (Homo sapiens, UniProt Q14671 828-1176, C1007R;Q1011A). The test can be described thus: yeast three-hybrid, YBZ-1, SC-Leu-His + 0.5 mM 3-AT, 4 days. The following applies: tags: N-Gal4 AD-HA kept; label: inside an RPR1-promoter hybrid RNA with tandem MS2 sites; ssRNA. In a few lines: (§1)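 A centromeric plasmid in strain YBZ-1 co-expressed Pumilio-1 PUF domain libraries, randomized at the three base-contacting residues of each repeat, with matching RNA elements; the strain carries a LexA–MS2 coat fusion and a HIS3 reporter. After four days on SC-Leu (input) or SC-Leu-His + 0.5 mM 3-AT (selection), the repeat regions were PCR-amplified and Illumina-sequenced. The interaction score is the log change in variant frequency from input to selection, using log2 and a pseudocount of 1 where absent.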
On to “GGCUAGAACUAGUGGAUCCCCCGGCGCCCGGCGGCUCGAGCCCGGGUAAGUGUGAAUAGUCUGCAUGCCGCCGGGCGCCAUGCCUGCAGGUCGACUCUAGAAAACAUG”, for which the binding signal is 1.09 log2 enrichment (interaction score).
The same measure, in the same setting: the result for “GGCUAGAACUAGUGGAUCCCCCGGCGCCCGGCGGCUCGAGCCCGGGUAAGUGUAAAUAGUCUGCAUGCCGCCGGGCGCCAUGCCUGCAGGUCGACUCUAGAAAACAUG” reads 1.06 log2 enrichment (interaction score); that for “GGCUAGAACUAGUGGAUCCCCCGGCGCCCGGCGGCUCGAGCCCGGGUAAGUGUCAAUAGUCUGCAUGCCGCCGGGCGCCAUGCCUGCAGGUCGACUCUAGAAAACAUG”, 4.67 log2 enrichment (interaction score).

The target of a further test is PUM1 PUF domain R5-LFS (Homo sapiens, UniProt Q14671 828-1176, C1007L;R1008F;Q1011S). The description is as above. The following applies: tags: N-Gal4 AD-HA kept; label: inside an RPR1-promoter hybrid RNA with tandem MS2 sites; ssRNA. The essentials: as §1
With “GGCUAGAACUAGUGGAUCCCCCGGCGCCCGGCGGCUCGAGCCCGGGUAAGUGUGAAUAGUCUGCAUGCCGCCGGGCGCCAUGCCUGCAGGUCGACUCUAGAAAACAUG”, the binding signal is 1.48 log2 enrichment (interaction score).
On the same count and under the same terms, the result for “GGCUAGAACUAGUGGAUCCCCCGGCGCCCGGCGGCUCGAGCCCGGGUAAGUGUAAAUAGUCUGCAUGCCGCCGGGCGCCAUGCCUGCAGGUCGACUCUAGAAAACAUG” reads 2.29 log2 enrichment (interaction score); that for “GGCUAGAACUAGUGGAUCCCCCGGCGCCCGGCGGCUCGAGCCCGGGUAAGUGUUAAUAGUCUGCAUGCCGCCGGGCGCCAUGCCUGCAGGUCGACUCUAGAAAACAUG”, 1.78 log2 enrichment (interaction score).
